Laboratory results: PMC7862700, “An all-to-all approach to the identification of sequence-specific readers for epigenetic DNA modifications on cytosine”

Columns and labels:
Assay in all cases: DAPPL (digital affinity profiling via proximity ligation, sequencing); 10 mM Tris-HCl pH 7.5, 50 mM NaCl, 1 mM DTT, 4% glycerol, room temperature, 30 min; GST-TFs on glutathione beads, 16-mer random dsDNA library, 0.1% formaldehyde crosslink after washing; high values mean tight binding
Settings in all cases: protein: recombinant; tags: N-terminal GST; dsDNA, one strand shown
FLI1 = biological target: T1, FLI1 (Homo sapiens, UniProt Q01543 1-452)
T1 sequence: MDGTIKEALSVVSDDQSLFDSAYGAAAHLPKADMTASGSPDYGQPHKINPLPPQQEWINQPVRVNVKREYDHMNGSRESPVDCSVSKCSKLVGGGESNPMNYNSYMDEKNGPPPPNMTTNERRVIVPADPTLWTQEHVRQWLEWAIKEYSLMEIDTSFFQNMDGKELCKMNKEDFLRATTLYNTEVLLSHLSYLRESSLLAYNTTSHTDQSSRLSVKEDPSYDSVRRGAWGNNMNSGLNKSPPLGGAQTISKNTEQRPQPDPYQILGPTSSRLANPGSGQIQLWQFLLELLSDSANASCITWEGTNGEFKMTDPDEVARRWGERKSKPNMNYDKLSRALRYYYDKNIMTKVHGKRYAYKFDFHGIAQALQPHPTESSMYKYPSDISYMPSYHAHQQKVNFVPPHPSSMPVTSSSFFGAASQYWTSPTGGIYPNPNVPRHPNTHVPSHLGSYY
Method in brief: (§1)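 Human transcription factors were made in yeast as GST fusions, captured on glutathione beads and barcoded with DNA. With a tag-only sample included, the pool was incubated with 200 nmole of a random double-stranded 16-mer DNA library in Tris/NaCl/DTT/glycerol buffer at room temperature for 30 min, then crosslinked with 0.1% formaldehyde after washing, ligated by proximity, amplified and sequenced. For binding signal, each hexamer's read frequency for a factor is divided by its frequency for the tag-only sample.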

ELK1 = biological target: T2, ELK1 (Homo sapiens, UniProt P19419 1-428)
T2 sequence: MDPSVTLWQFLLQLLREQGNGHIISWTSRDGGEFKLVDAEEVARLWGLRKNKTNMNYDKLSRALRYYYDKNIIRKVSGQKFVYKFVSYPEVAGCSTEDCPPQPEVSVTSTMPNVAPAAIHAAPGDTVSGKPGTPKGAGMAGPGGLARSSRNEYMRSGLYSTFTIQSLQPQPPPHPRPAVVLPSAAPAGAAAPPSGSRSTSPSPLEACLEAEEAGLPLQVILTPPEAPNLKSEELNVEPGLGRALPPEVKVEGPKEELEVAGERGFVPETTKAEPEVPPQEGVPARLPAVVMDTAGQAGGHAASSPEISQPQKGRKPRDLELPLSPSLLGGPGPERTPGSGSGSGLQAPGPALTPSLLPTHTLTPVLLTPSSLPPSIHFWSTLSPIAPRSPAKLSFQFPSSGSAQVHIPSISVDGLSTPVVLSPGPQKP
Method in brief: as §1

GABPA = biological target: T3, GABPA (Homo sapiens, UniProt Q06546 1-454)
T3 sequence: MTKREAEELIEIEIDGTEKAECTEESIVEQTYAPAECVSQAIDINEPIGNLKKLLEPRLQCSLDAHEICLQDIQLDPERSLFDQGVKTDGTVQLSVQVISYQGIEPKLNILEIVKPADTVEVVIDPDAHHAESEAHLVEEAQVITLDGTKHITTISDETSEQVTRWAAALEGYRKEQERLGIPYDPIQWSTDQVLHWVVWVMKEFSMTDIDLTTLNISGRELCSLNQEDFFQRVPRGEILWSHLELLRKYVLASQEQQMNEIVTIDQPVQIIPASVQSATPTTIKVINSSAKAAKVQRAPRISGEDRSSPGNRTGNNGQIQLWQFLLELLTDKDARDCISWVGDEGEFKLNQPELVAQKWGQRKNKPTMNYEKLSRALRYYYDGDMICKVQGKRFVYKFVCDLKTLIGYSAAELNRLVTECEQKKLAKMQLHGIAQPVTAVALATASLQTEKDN
Method in brief: as §1

ERG = biological target: T4, ERG (Homo sapiens, UniProt P11308 1-479)
T4 sequence: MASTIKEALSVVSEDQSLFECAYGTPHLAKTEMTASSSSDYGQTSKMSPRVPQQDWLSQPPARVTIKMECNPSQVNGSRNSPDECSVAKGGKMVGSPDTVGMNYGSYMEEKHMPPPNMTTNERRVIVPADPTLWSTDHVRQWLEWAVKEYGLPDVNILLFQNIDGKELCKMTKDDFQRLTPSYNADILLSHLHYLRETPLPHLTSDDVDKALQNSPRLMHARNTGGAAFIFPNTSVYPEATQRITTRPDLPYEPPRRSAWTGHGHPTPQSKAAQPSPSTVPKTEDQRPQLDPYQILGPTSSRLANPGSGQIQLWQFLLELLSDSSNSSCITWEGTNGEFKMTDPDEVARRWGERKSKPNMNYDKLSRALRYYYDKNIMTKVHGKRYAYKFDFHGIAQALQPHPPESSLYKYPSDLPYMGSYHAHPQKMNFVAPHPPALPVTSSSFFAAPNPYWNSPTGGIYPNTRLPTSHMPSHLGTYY
Method in brief: as §1

ELF1 = ELF1 (Homo sapiens, UniProt P32519 1-619)
Method in brief: as §1

EHF = biological target: T5, EHF (Homo sapiens, UniProt Q9NZC4 1-300)
T5 sequence: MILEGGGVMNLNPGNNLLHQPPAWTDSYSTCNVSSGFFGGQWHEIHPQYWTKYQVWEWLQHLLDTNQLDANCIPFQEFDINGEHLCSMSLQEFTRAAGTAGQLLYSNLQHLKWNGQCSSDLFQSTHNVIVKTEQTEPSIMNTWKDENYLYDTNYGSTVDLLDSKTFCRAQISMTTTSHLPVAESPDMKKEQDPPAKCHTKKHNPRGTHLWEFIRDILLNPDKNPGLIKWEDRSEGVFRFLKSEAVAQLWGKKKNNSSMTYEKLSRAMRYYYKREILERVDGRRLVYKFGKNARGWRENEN
Method in brief: as §1

SPI1 [1] = biological target: SPI1 (Homo sapiens, UniProt P17947 1-270)
Method in brief: as §1

SPIB = SPIB (Homo sapiens, UniProt Q01892 1-262)
Method in brief: as §1

ELK3 = biological target: T6, ELK3 (Homo sapiens, UniProt P41970 1-407)
T6 sequence: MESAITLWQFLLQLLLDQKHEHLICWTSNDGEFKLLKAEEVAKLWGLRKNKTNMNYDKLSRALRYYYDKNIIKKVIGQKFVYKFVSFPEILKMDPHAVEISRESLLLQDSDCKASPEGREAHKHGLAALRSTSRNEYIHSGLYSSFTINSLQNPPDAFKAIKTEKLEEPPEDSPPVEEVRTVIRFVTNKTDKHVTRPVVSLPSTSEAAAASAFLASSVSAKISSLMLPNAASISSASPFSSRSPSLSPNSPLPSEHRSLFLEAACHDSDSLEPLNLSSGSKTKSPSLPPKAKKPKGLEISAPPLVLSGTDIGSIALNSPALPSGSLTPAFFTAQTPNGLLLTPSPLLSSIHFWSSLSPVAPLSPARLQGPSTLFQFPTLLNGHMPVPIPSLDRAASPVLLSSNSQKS
Method in brief: as §1

SPI1 [2] = biological target: SPI1 (Homo sapiens, UniProt P17947 1-270); remark: listed apart in the source
Method in brief: as §1

Chain of SPIB (Q01892 whole entry): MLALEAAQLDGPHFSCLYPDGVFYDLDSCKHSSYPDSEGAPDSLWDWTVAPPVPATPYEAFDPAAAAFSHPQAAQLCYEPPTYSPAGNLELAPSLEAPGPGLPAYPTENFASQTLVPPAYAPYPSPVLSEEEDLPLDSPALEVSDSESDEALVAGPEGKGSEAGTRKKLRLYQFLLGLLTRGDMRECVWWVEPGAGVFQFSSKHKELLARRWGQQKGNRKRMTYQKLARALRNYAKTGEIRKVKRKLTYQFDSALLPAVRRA
Chain of ELF1 (P32519 whole entry): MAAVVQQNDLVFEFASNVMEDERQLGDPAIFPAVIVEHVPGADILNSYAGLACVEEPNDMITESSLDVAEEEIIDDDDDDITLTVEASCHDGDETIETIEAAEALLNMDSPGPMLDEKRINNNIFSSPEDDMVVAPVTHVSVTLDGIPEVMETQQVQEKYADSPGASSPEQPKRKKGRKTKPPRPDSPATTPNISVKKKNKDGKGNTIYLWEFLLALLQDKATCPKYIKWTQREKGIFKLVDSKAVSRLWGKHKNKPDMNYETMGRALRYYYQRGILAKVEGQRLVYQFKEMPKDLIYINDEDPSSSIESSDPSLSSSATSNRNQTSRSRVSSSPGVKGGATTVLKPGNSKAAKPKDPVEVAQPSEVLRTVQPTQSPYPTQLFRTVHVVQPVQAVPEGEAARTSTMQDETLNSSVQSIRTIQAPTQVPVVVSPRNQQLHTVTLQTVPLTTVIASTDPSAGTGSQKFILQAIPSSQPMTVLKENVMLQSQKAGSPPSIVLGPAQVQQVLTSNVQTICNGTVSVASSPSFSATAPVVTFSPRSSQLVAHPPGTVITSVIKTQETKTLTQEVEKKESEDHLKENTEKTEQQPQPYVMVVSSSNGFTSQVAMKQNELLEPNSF

Sequence	binding signal (FLI1)	binding signal (ELK1)	binding signal (GABPA)	binding signal (ERG)	binding signal (ELF1)	binding signal (EHF)	binding signal (SPI1 [1])	binding signal (SPIB)	binding signal (ELK3)	binding signal (SPI1 [2])
CCGCTC	1.53 fold enrichment (6-mer frequency, TF over GST control)	1.52 fold enrichment (6-mer frequency, TF over GST control)	1.39 fold enrichment (6-mer frequency, TF over GST control)	1.47 fold enrichment (6-mer frequency, TF over GST control)	1.58 fold enrichment (6-mer frequency, TF over GST control)	1.54 fold enrichment (6-mer frequency, TF over GST control)	1.48 fold enrichment (6-mer frequency, TF over GST control)	1.59 fold enrichment (6-mer frequency, TF over GST control)	1.49 fold enrichment (6-mer frequency, TF over GST control)	–
AGCAAT	1.07 fold enrichment (6-mer frequency, TF over GST control)	1.15 fold enrichment (6-mer frequency, TF over GST control)	1.09 fold enrichment (6-mer frequency, TF over GST control)	1.11 fold enrichment (6-mer frequency, TF over GST control)	1.18 fold enrichment (6-mer frequency, TF over GST control)	1.1 fold enrichment (6-mer frequency, TF over GST control)	1.1 fold enrichment (6-mer frequency, TF over GST control)	1.18 fold enrichment (6-mer frequency, TF over GST control)	1.05 fold enrichment (6-mer frequency, TF over GST control)	–
TTTCCG	3.86 fold enrichment (6-mer frequency, TF over GST control)	3.68 fold enrichment (6-mer frequency, TF over GST control)	3.28 fold enrichment (6-mer frequency, TF over GST control)	4.93 fold enrichment (6-mer frequency, TF over GST control)	3.41 fold enrichment (6-mer frequency, TF over GST control)	3.75 fold enrichment (6-mer frequency, TF over GST control)	–	3.89 fold enrichment (6-mer frequency, TF over GST control)	4.01 fold enrichment (6-mer frequency, TF over GST control)	3.47 fold enrichment (6-mer frequency, TF over GST control)
CGCCTT	1.45 fold enrichment (6-mer frequency, TF over GST control)	1.43 fold enrichment (6-mer frequency, TF over GST control)	1.45 fold enrichment (6-mer frequency, TF over GST control)	1.44 fold enrichment (6-mer frequency, TF over GST control)	1.44 fold enrichment (6-mer frequency, TF over GST control)	1.34 fold enrichment (6-mer frequency, TF over GST control)	1.35 fold enrichment (6-mer frequency, TF over GST control)	1.43 fold enrichment (6-mer frequency, TF over GST control)	1.46 fold enrichment (6-mer frequency, TF over GST control)	–
GATTTT	1.16 fold enrichment (6-mer frequency, TF over GST control)	1.15 fold enrichment (6-mer frequency, TF over GST control)	1.21 fold enrichment (6-mer frequency, TF over GST control)	1.12 fold enrichment (6-mer frequency, TF over GST control)	1.12 fold enrichment (6-mer frequency, TF over GST control)	1.18 fold enrichment (6-mer frequency, TF over GST control)	1.12 fold enrichment (6-mer frequency, TF over GST control)	1.12 fold enrichment (6-mer frequency, TF over GST control)	1.07 fold enrichment (6-mer frequency, TF over GST control)	–
CCAAAA	1.09 fold enrichment (6-mer frequency, TF over GST control)	1.13 fold enrichment (6-mer frequency, TF over GST control)	1.16 fold enrichment (6-mer frequency, TF over GST control)	1.12 fold enrichment (6-mer frequency, TF over GST control)	1.17 fold enrichment (6-mer frequency, TF over GST control)	1.15 fold enrichment (6-mer frequency, TF over GST control)	1.29 fold enrichment (6-mer frequency, TF over GST control)	1.12 fold enrichment (6-mer frequency, TF over GST control)	1.13 fold enrichment (6-mer frequency, TF over GST control)	–
TCCTGC	1.61 fold enrichment (6-mer frequency, TF over GST control)	1.8 fold enrichment (6-mer frequency, TF over GST control)	1.49 fold enrichment (6-mer frequency, TF over GST control)	1.68 fold enrichment (6-mer frequency, TF over GST control)	1.66 fold enrichment (6-mer frequency, TF over GST control)	1.53 fold enrichment (6-mer frequency, TF over GST control)	1.67 fold enrichment (6-mer frequency, TF over GST control)	1.81 fold enrichment (6-mer frequency, TF over GST control)	1.46 fold enrichment (6-mer frequency, TF over GST control)	–
